Laboratory results as given in PubChem BioAssay (NCATS).
Values joined by “and” are separate entries in the source; they are usually repeats but may differ in a detail not shown here. Identical values can stand only once. Where a structure was tested more than once in an assay, its records may differ in their call. Active and inactive are the calls of the source. Unless noted, calls come from the whole dose curve.

Experiments:
[1] = target: Estrogen receptor (Homo sapiens) (UniProt P03372); assay: qHTS assay for small molecule antagonists of estrogen receptor alpha signaling (AID 588513; active = well fitted curve in the direction sought with a large enough effect in the signal ratio, with a control signal flat, not every such curve was filed as active; inconclusive = small, poorly fitted or top-dose-only effect, or effect the other way, or a change in a side signal; inactive = no such curve, though single readings can be large or run the other way; the % refers to the signal ratio; note: potency is the fitted concentration of half-maximal effect)
Chain of Estrogen receptor (Homo sapiens) (P03372 whole entry, looked up): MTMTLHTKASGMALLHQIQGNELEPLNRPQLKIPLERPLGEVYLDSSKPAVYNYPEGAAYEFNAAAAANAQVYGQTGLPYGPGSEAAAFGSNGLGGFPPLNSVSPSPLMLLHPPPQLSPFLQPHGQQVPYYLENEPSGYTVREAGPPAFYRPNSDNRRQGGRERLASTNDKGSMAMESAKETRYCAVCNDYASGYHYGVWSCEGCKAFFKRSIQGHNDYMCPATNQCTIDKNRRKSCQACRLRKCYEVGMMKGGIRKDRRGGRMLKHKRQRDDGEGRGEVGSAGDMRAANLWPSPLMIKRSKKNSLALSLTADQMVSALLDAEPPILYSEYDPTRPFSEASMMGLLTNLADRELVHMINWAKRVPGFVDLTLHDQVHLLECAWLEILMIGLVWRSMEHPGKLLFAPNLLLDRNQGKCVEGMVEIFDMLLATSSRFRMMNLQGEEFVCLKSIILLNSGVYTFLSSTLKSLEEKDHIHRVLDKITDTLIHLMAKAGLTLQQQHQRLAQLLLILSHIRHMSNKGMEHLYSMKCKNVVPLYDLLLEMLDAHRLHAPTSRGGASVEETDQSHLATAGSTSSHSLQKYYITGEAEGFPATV
In short: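 Antagonist-mode qHTS in ER-alpha-UAS-bla HEK 293 cells: compound titration, 0.5nM estradiol for 18 h, CCF4 fluorescence, Hill-derived IC50.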

[2] = target: Estrogen receptor (Homo sapiens) (UniProt P03372); assay: qHTS assay for small molecule agonists of estrogen receptor alpha signaling (AID 588514);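 note: 0% = vehicle only and 100% = reference agonist; nearly all actives have a fitted effect of over 70% in size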
In short: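 Read-out: CCF4 fluorescence from a beta-lactamase reporter in ER-alpha-UAS-bla HEK 293 cells after 18 hrs of compound exposure at 37 C. Normalized to 20 nM 17-beta-estradiol (100%) and DMSO (0%).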

[3] = target: Peroxisome proliferator-activated receptor delta (Homo sapiens) (UniProt Q03181); assay: qHTS assay for small molecule agonists of peroxisome proliferator-activated receptor delta signaling (AID 588534);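 note: 0% = DMSO basal wells and 100% = positive control agonist at 10 µM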
Chain of Peroxisome proliferator-activated receptor delta (Homo sapiens) (Q03181 whole entry, looked up): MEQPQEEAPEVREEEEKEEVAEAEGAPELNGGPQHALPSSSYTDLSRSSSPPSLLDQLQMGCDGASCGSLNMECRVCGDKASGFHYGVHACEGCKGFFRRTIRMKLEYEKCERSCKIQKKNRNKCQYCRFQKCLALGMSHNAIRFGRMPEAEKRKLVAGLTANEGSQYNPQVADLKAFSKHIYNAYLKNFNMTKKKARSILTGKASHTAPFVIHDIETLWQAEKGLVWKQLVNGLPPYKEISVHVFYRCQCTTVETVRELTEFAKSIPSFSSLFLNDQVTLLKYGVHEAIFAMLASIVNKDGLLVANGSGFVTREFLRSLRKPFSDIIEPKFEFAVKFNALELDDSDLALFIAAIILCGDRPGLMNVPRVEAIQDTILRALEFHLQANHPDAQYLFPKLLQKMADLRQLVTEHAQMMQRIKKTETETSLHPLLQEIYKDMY
In short: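 Titration series tested in agonist mode on beta-lactamase reporter cells; 18 hrs at 37 C after a 5 hr pre-incubation. Readout: CCF4 fluorescence, 2 hrs RT. Hill equation gives EC50 and maximal response.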

[4] = target: Vitamin D3 receptor (Homo sapiens) (UniProt P11473); assay: qHTS assay for small molecule agonists of vitamin D receptor signaling (AID 588543);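 note: 0% = DMSO basal and 100% = reference agonist control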
Chain of Vitamin D3 receptor (Homo sapiens) (P11473 whole entry, looked up): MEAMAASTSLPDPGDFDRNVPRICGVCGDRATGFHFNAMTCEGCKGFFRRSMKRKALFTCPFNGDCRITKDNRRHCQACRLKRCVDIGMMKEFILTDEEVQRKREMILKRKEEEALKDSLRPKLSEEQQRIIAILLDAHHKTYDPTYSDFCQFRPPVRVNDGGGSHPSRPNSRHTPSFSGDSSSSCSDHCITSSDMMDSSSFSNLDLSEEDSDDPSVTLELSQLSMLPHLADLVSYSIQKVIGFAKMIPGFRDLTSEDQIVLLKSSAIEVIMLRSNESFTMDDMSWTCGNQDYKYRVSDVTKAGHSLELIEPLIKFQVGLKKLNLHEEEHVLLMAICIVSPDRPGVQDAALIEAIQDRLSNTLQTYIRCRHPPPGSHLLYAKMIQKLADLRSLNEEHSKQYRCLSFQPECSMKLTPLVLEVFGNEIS
In short: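 Measured: β-lactamase reporter activity (CCF4, 405 nm excitation, 460/530 nm emission) in HEK293T VDR-UAS-bla cells after 16 h compound exposure at 37 °C. Normalization against 50 nM 1α,25-dihydroxyvitamin D3 and DMSO; Hill-fit EC50.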

[5] = qHTS assay for small molecule agonists of retinoid X receptor alpha signaling (AID 588544); details: HEK293T RXRa-UAS-bla, beta-lactamase reporter, 18 h; 530 nm emission;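 for activation: 0% = DMSO basal wells and 100% = reference agonist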
[6] = target: Retinoic acid receptor RXR-alpha (Homo sapiens) (UniProt P19793); assay: as above
Chain of Retinoic acid receptor RXR-alpha (Homo sapiens) (P19793 whole entry, looked up): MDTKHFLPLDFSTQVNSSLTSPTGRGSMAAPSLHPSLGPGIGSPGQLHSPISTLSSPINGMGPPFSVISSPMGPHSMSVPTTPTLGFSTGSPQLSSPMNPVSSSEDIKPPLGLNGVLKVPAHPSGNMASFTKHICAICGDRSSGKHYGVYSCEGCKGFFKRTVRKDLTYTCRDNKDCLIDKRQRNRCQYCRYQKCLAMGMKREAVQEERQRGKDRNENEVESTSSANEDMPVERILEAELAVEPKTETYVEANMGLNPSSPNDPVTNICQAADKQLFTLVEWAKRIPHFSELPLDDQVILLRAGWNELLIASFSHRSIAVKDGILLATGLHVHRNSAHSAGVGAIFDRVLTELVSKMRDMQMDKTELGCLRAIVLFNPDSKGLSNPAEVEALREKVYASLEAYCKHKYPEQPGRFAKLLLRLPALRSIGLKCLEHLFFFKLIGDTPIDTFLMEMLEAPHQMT

[7] = qHTS assay for small molecule antagonists of retinoid X receptor alpha signaling (AID 588546; active = well fitted inhibition curve with a large enough effect in the signal ratio, with a control signal flat, not every such curve was filed as active; inconclusive = small, poorly fitted or top-dose-only effect, or effect the other way, or a change in a side signal; inactive = no such curve, though single readings can be large or run the other way; the % refers to the signal ratio;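 note: cells stimulated with 9-cis-retinoic acid as agonist; % is set by controls: 0 for no effect and ±100 for the full control effect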); details: HEK293T RXRa-UAS-bla, beta-lactamase ratio, antagonist mode; measured here: W530 green channel, cytotoxicity proxy
In short: (§1)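 Beta-lactamase reporter inhibition, read as CCF4 fluorescence ratio (ex 405, em 460/530 nm) after 2 h at RT. HEK293T UAS-bla cells, 2500/well, were stimulated with 9-cis-RA at 500 or 100 nM final alongside test compound for 18 h at 37 C.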

[8] = target: Retinoic acid receptor RXR-alpha (Homo sapiens) (UniProt P19793); assay: as above; details: HEK293T RXRa-UAS-bla, beta-lactamase ratio, antagonist mode
In short: as §1

[9] = qHTS assay for small molecule activators of the p53 signaling pathway (AID 651743; active = well fitted activation curve with a large enough effect in the signal ratio, not every such curve was filed as active; inconclusive = small, poorly fitted or top-dose-only effect, or a change in a side signal; the % refers to the signal ratio; note: potency is the fitted concentration of half-maximal effect; for activation: series mostly up to about 92 µM; % of control where 0% means no effect); details: HCT-116 p53RE-bla, beta-lactamase FRET ratio, 16 h; activation: stronger effect = higher value
In short: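 A beta-lactamase reporter under p53 response element control, stably carried by HCT-116 cells, reported pathway activation. Test compounds were applied for 16 hours at 37 C, and fluorescence was measured 2 hours after adding the B/G FRET substrate.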

[10] = qHTS assay for environmental chemicals that activate the Aryl hydrocarbon Receptor (AhR) signaling pathway (AID 651777; active = well fitted curve in the direction sought with a large enough effect; inconclusive = small, poorly fitted or top-dose-only effect, or another doubt; inactive = no such curve, though single readings can be large; an effect the other way counts as inactive or inconclusive; note: % of control where 0% means no effect; nearly all actives have a fitted effect of over 15% in size); details: 1A2-DRE human hepatoma cells, luciferase, 24 h; activation: stronger effect = higher value
In short: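 Reporter gene assay: hepatoma cells with DRE/CYP1A2-luciferase, 24 hr compound incubation at 37 C, 5% CO2, luminescence after One-Glo (30 min, RT).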

[11] = target: Peroxisome proliferator-activated receptor alpha (Homo sapiens) (UniProt Q07869); assay: qHTS assay for small molecule agonists of the peroxisome proliferator-activated receptor alpha (PPARalpha) signaling pathway (AID 651778; active = well fitted curve in the direction sought with a large enough effect; inconclusive = small, poorly fitted or top-dose-only effect, or another doubt; inactive = no such curve, though single readings can be large; an effect the other way counts as inactive or inconclusive; note: % of control where 0% means no effect); details: PathHunter PPARalpha complementation, chemiluminescence, 6 h; max response: stronger effect = higher value
Chain of Peroxisome proliferator-activated receptor alpha (Homo sapiens) (Q07869 whole entry, looked up): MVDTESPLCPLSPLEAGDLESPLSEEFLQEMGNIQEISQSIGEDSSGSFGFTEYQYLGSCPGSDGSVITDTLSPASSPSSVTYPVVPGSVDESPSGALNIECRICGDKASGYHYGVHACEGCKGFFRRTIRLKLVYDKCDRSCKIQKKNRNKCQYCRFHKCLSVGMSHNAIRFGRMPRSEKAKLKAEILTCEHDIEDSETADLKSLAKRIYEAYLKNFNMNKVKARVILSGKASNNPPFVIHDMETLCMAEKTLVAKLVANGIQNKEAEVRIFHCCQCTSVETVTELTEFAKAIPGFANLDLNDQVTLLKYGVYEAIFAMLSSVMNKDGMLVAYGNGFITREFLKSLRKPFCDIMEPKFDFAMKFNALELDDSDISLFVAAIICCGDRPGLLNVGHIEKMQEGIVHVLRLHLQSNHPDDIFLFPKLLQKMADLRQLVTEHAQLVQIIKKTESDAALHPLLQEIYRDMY
In short: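 Chemiluminescence from complemented enzyme reported PPARalpha activation in cells after 6 hr of compound treatment at 37 C. The detection reagent was incubated for 60 min at room temperature, and compounds were scored as agonists.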

[12] = qHTS assay for small molecule agonists of the antioxidant response element (ARE) signaling pathway measured by Nrf2-dependant transcriptional activity (AID 720636; active = well fitted curve in the direction sought with a large enough effect in the repeat runs; inconclusive = weak or mixed curves; inactive = no such curve, though single readings can be large; an effect the other way counts as inactive or inconclusive; note: potency is the fitted concentration of half-maximal effect;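 for activation: HepG2 cells with an ARE-driven luciferase reporter; % of control where 0% means no effect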)
In short: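 Nrf2-dependent transcription is measured in ARE-luc HepG2 cells: compound is applied for 16 hr at 37 C after a 6 hr attachment period, and luciferase activity is quantified by luminescence using ONE-Glo.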

[13] = qHTS assay for small molecule agonists of the antioxidant response element (ARE) signaling pathway measured by Nrf2-dependant transcriptional activity - cell viability counter screen (AID 720653; active = well fitted curve in the direction sought with a large enough effect in the repeat runs; inconclusive = weak or mixed curves; inactive = no such curve, though single readings can be large; an effect the other way counts as inactive or inconclusive; note: % is set by controls: 0 for no effect and ±100 for the full control effect); details: ARE-bla HepG2 viability, CellTiter-Glo ATP luminescence, 16 h; max response: stronger effect = lower value
In short: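 Cytotoxicity counter screen: intracellular ATP quantified by CellTiter-Glo luminescence in the same ARE-bla HepG2 plates, after 16 h compound exposure and a 2 h beta-lactamase substrate step.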

[14] = qHTS assay for cell viability of HEK293 cells (AID 743288; active = well fitted curve in the direction sought with a large enough effect; inconclusive = small, poorly fitted or top-dose-only effect, or another doubt; inactive = no such curve, though single readings can be large; an effect the other way counts as inactive or inconclusive; note: % is set by controls: 0 for no effect and ±100 for the full control effect; nearly all actives have a fitted effect of over 50% in size); details: ATP luminescence (CellTiter-Glo), 18 h; max response: stronger effect = lower value
In short: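 HEK293, 18 h, 37 C, ATP luminescence. Cells at 2,000/well were allowed at least 5 h to settle before dosing; CellTiter-Glo developed 30 min at RT.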

[15] = qHTS assay for cell viability of the p53RE-bla HCT-116 cell line (AID 743292; active = well fitted curve in the direction sought with a large enough effect; inconclusive = small, poorly fitted or top-dose-only effect, or another doubt; inactive = no such curve, though single readings can be large; an effect the other way counts as inactive or inconclusive; note: % is set by controls: 0 for no effect and ±100 for the full control effect; nearly all actives have a fitted effect of over 55% in size)
In short: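 ATP-based luminescence, 16 h compound exposure at 37 C, p53RE-bla HCT-116 cells at 4,000/well.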

[16] = target: Nuclear receptor subfamily 1 group I member 2 (Rattus norvegicus) (UniProt Q9R1A7); assay: qHTS assay for small molecule activators of the rat pregnane X receptor (rPXR) signaling pathway (AID 651751; call rule not given here; note: 0% is about no effect); details: rPXR reporter cells, luciferase (One-Glo), 24 h
Chain of Nuclear receptor subfamily 1 group I member 2 (Rattus norvegicus) (Q9R1A7 whole entry, looked up): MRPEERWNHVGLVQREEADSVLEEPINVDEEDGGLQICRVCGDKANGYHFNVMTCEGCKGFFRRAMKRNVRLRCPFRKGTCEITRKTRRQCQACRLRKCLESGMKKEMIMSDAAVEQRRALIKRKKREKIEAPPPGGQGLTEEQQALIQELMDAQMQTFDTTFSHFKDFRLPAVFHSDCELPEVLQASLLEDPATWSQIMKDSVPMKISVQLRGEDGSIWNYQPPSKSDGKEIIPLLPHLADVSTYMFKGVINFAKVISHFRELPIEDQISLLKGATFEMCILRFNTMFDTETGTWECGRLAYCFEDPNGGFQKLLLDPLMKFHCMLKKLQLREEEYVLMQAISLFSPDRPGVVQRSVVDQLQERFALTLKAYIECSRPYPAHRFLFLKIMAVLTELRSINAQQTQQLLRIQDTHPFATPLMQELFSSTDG

[17] = target: Glucocorticoid receptor (Homo sapiens) (UniProt P04150); assay: qHTS assay for small molecule agonists of glucocorticoid receptor signaling (AID 588532; active = well fitted curve in the direction sought with a large enough effect in the signal ratio, with a control signal flat; inconclusive = small, poorly fitted or top-dose-only effect, or a change in a side signal; inactive = no such curve, though single readings can be large or run the other way; the % refers to the signal ratio;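 note: 100% = dexamethasone at 0.1 µM and 0% = DMSO only wells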); details: HeLa MMTV-bla, beta-lactamase ratio, agonist, 18 h; activation: stronger effect = higher value, percent of dexamethasone control, DMSO zero
Chain of Glucocorticoid receptor (Homo sapiens) (P04150 whole entry, looked up): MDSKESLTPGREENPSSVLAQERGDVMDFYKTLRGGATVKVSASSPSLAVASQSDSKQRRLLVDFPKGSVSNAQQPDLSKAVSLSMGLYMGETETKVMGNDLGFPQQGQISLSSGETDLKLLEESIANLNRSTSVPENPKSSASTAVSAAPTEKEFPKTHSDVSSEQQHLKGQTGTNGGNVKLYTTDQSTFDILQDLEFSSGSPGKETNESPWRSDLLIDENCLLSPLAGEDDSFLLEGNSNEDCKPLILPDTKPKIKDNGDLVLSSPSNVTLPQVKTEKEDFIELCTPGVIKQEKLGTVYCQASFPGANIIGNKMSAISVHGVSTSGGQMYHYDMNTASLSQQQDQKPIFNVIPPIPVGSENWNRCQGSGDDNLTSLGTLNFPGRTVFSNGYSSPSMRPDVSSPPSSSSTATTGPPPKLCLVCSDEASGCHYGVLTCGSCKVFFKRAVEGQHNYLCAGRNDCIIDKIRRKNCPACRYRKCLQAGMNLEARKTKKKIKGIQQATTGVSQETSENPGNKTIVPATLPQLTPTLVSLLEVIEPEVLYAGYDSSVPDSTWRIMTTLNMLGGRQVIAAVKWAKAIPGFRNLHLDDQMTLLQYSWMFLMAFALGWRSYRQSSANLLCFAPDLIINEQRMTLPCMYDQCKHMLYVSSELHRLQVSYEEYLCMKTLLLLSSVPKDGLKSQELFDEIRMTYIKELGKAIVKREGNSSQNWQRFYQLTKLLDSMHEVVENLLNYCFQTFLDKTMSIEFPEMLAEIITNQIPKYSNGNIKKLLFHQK
In short: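 Quantitative HTS using CellSensor MMTV-bla HeLa cells in charcoal/dextran-treated serum; compounds tested up to 92 uM. After 18 h at 37 C, CCF4 dye reported reporter induction.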

[18] = target: Vitamin D3 receptor (Homo sapiens) (UniProt P11473); assay: qHTS assay for small molecule antagonists of vitamin D receptor signaling (AID 588541);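 note: receptor activated by calcitriol during compound treatment; series mostly up to about 77 µM; % is set by controls: 0 for no effect and ±100 for the full control effect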
In short: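 Antagonist-mode beta-lactamase reporter assay: HEK293T VDR-UAS-bla cells were exposed to titrated compound alongside 1-alpha,25-dihydroxyvitamin D3 at 3 nM final for 16 h. Values were normalized to the 50 nM agonist control and DMSO basal, with IC50 and efficacy from Hill equation fits.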

[19] = target: Thyroid hormone receptor beta (Homo sapiens) (UniProt P10828); assay: qHTS assay for small molecule agonists of thyroid hormone receptor beta signaling (AID 588545);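 note: 0% = DMSO only and 100% = 10 nM T3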
Chain of Thyroid hormone receptor beta (Homo sapiens) (P10828 whole entry, looked up): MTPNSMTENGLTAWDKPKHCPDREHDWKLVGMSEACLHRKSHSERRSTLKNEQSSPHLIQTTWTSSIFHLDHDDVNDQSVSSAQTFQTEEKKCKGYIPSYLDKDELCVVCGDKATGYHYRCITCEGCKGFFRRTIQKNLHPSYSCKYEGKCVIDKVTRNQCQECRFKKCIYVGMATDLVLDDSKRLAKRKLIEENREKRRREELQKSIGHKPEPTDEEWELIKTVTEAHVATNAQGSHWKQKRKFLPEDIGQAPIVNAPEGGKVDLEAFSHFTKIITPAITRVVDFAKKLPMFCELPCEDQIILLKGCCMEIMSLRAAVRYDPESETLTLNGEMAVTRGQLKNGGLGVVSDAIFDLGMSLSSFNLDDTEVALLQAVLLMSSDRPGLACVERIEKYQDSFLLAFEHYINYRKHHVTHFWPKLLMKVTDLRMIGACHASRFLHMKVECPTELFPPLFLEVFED
In short: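 TR-UAS-bla GripTite HEK 293 cells (2500/well, medium with 2% charcoal/dextran FBS) were treated in agonist mode for 18 h at 37 C, titrated. Beta-lactamase was read by CCF4 ratio after 2 h; normalized to 10 nM T3 (100%) and DMSO, Hill-fitted for EC50 and efficacy.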

[20] = target: Thyroid hormone receptor beta (Homo sapiens) (UniProt P10828); assay: qHTS assay for small molecule antagonists of thyroid hormone receptor beta signaling (AID 588547; active = well fitted inhibition curve with a large enough effect in the signal ratio, with a control signal flat, not every such curve was filed as active; inconclusive = small, poorly fitted or top-dose-only effect, or effect the other way, or a change in a side signal; the % refers to the signal ratio;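 note: cells stimulated with 0.4 nM T3 agonist during compound exposure; series mostly up to about 77 µM; % is set by controls: 0 for no effect and ±100 for the full control effect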); details: TR-UAS-bla HEK293, beta-lactamase ratio, antagonist mode, 18 h
In short: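 Inhibition of T3-driven (0.4nM final) beta-lactamase reporter activity was measured over 0.59 nM to 92 uM compound after 18 h at 37 C. The cells were GripTite HEK293 TR-UAS-bla in charcoal/dextran-stripped serum, with CCF4 ratio read-out and IC50 from Hill fits.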

COCC(=O)N(c1c(C)cccc1C)[C@H](C)C(=O)OC
inactive: Potency [1] | Potency [2] | outcome [3] | outcome [4] | Potency [6] | max response [8] -14.1% | activation [9] -0.822% | activation [10] 1.21% | max response [11] -0.29% | Potency [12] | max response [13] -2.34% | max response [14] -1.89% | Potency [15] | max response [16] -0.694%
-4.91%: max response [7]
-8.28%: max response [5]

O=S(=O)(O)C(F)(F)C(F)(F)C(F)(F)C(F)(F)C(F)(F)C(F)(F)F
-12.5% and -11.4%: max response [5]
inactive: Potency [1] | activation [17] 2.96% and -3.35% | outcome [3] | Potency [18] | outcome [4] | Potency [6] | Potency [19] | max response [8] -0.502% | activity change % (negative = inhibition) [20] 23.1% | activation [9] -1.95% and 1.08% | activation [10] 2.71% and 0.937% | max response [11] 12% and 14.9% | Potency [12] | max response [13] 4.85% and -13.8% | max response [14] -20.2% and -14.6% | Potency [15] | max response [16] -2.73% and -3.57%
0.0729%: max response [7]

O=Nc1ccc(Nc2ccccc2)cc1
inactive: outcome [3] | outcome [4] | activation [9] 19.9% | activation [10] 6.01%
active: Potency [1] 12.6 µM [inconclusive] | Potency [9] 50.1 µM | Potency [12] 21.7 µM

CCNc1nc(Cl)nc(NC(C)(C)C)n1
inactive: Potency [2] | outcome [3] | Potency [18] | outcome [4] | Potency [19] | activity change % (negative = inhibition) [20] -28% | activation [10] 6.82% | max response [11] 0.909% | Potency [12] | max response [13] -4.66% | max response [14] -13.7% | Potency [15] | max response [16] 4.19%

CNC(=O)/C=C(\C)OP(=O)(OC)OC
inactive: Potency [1] | activation [17] -1.15% | outcome [3] | Potency [18] | outcome [4] | Potency [6] | Potency [19] | activity change % (negative = inhibition) [20] -12.7% | activation [10] 7.36% | max response [11] -1.97% | max response [13] -10% | max response [14] -10.5% | Potency [15] | max response [16] 0.645%
-13.8%: max response [5]
-16.8%: max response [7]

CC(=O)[C@H]1[C@H](C#N)C[C@H]2[C@@H]3CC=C4C[C@@H](O)CC[C@]4(C)[C@H]3CC[C@@]21C
inactive: Potency [1] | outcome [4] | activity change % (negative = inhibition) [20] 6.3%

C=CC1(C)OC(=O)N(c2cc(Cl)cc(Cl)c2)C1=O (centres undefined)
-0.794%: max response [7]
inactive: Potency [1] | activation [17] -11.4% | outcome [3] | Potency [18] | outcome [4] | Potency [19] | max response [8] -13.3% | activation [10] -0.237% | max response [11] -2.56% | Potency [12] | max response [13] -7.58% | max response [14] -8.07% | Potency [15] | max response [16] -0.0091%
